Here are results for 65 molecules from the antibiotic and cytotoxicity screens of Wong et al. (2023).

Screen size: about 39,000 compounds; about 3,300 (8.5%) were called active. The list comes from a sample in which actives are over-represented; it also holds similar structures and randomly drawn compounds.

The subject of the experiment is HepG2. Put plainly: cytotoxicity call (relative viability < 0.9). The note with it: 10 µM.
As for `Cc1ccc(S[C@]2(C(=O)NCC(F)(F)F)CC(=O)N(Cc3ccccc3)[C@@H]2c2ccc(CO)cc2I)cc1`, the cytotoxicity call is “inactive”. The same measure for `COc1ccc(S(=O)(=O)Nc2ccc3c(c2)C(=O)N([C@H](C)CO)C[C@H](C)[C@H](CN(C)C(=O)Nc2ccc(C(F)(F)F)cc2)OCCCC[C@H](C)O3)cc1`: “inactive”. Turning to `O=C(C[C@@H]1CC[C@@H]2[C@H](COC[C@@H](O)CN2S(=O)(=O)c2ccc(Cl)cc2)O1)NCc1ccncn1`, the cytotoxicity call is “inactive”. Turning to `C[C@@H]1CN([C@@H](C)CO)C(=O)c2cc(NS(=O)(=O)c3cccs3)ccc2O[C@@H](C)CCCCO[C@H]1CN(C)C(=O)Nc1cccc2ccccc12`, the cytotoxicity call was “inactive”. Consider `C[C@H]1CCCCO[C@H](CN(C)Cc2ccc(Cl)c(Cl)c2)[C@@H](C)CN([C@@H](C)CO)C(=O)c2cc(NS(=O)(=O)c3ccc(F)cc3)ccc2O1`, for which the cytotoxicity call is “inactive”. The result for `C[C@@H]1CN([C@@H](C)CO)C(=O)c2cc(NC(=O)NC3CCCCC3)ccc2O[C@@H](C)CCCCO[C@@H]1CN(C)S(=O)(=O)c1ccc(Cl)cc1` reads “inactive”. The same measure for `Nc1ccc([C@@H](O)[C@@H](O)CO)cc1`: “inactive”; for `C[C@@H]1CN([C@@H](C)CO)C(=O)c2cc(NS(=O)(=O)c3ccccc3)ccc2O[C@H]1CN(C)S(C)(=O)=O`: “inactive”; for `CC(C)NC(=O)Nc1ccc2c(c1)C(=O)N([C@H](C)CO)C[C@@H](C)[C@@H](CN(C)S(=O)(=O)c1ccc(Cl)cc1)O2`: “inactive”. The result for `C[C@@H]1CCCCO[C@H](CN(C)Cc2ccc(Cl)c(Cl)c2)[C@H](C)CN([C@@H](C)CO)C(=O)c2cc(NS(=O)(=O)c3ccc(Cl)cc3)ccc2O1` reads “active”; that for `CCOC(=O)CN(C#N)c1nc(C)cc(C)n1`, “inactive”. Turning to `C[C@@H]1CCCCO[C@@H](CN(C)S(=O)(=O)c2ccc(Cl)cc2)[C@@H](C)CN([C@@H](C)CO)C(=O)c2cc(NS(=O)(=O)c3ccccc3)ccc2O1`, the cytotoxicity call was “inactive”. The same measure for `C[C@@H]1CN([C@H](C)CO)S(=O)(=O)c2ccc(C#Cc3ccncc3)cc2O[C@@H]1CN(C)S(=O)(=O)c1ccc(F)cc1`: “active”; for `COCC#Cc1ccc2c(c1)O[C@@H](CN(C)S(=O)(=O)c1ccc(C)cc1)[C@@H](C)CN([C@@H](C)CO)S2(=O)=O`: “inactive”.

In the case of `OC[C@H]1O[C@@H](O[C@@H]2[C@@H](O)[C@H](O)[C@H](O[C@@H]3[C@@H](O)[C@H](O)[C@H](O)O[C@@H]3CO)O[C@@H]2CO)[C@@H](O)[C@@H](O)[C@@H]1O`, the cytotoxicity call was “inactive”.

As for `C[C@@H]1CCCCO[C@H](CN(C)C(=O)CCC(F)(F)F)[C@H](C)CN([C@@H](C)CO)C(=O)c2cc(NS(=O)(=O)c3ccccc3)ccc2O1`, the cytotoxicity call was “inactive”. The result for `O=C(C[C@H]1C=C[C@@H](NC(=O)c2cccc(F)c2)[C@@H](CO)O1)NCCN1CCCC1` reads “inactive”. The same measure for `CN(C)c1ccc2c(=O)[nH][nH]c(=O)c2c1`: “inactive”; for `C[C@H]1CCCCO[C@H](CN(C)S(C)(=O)=O)[C@@H](C)CN([C@@H](C)CO)C(=O)c2cc(NS(C)(=O)=O)ccc2O1`: “inactive”. The same measure for `COc1ccc(S(=O)(=O)Nc2ccc3c(c2)C(=O)N([C@@H](C)CO)C[C@H](C)[C@@H](CN(C)Cc2ccc4c(c2)OCO4)OCCCC[C@H](C)O3)cc1`: “inactive”. Consider `COc1ccc(NC(=O)N(C)C[C@H]2OCCCC[C@H](C)Oc3ccc(NC(=O)NC(C)C)cc3C(=O)N([C@@H](C)CO)C[C@@H]2C)cc1`, for which the cytotoxicity call is “inactive”. The result for `C[C@H]1CN([C@@H](C)CO)C(=O)Cc2cc(NC(=O)c3ccncc3)ccc2O[C@@H]1CN(C)Cc1ccc(Oc2ccccc2)cc1` reads “inactive”.

For `CN1CCN(C(=O)C[C@@H]2CC[C@H]3[C@@H](COc4ccc(NC(=O)C5CCOCC5)cc4C(=O)N3C)O2)CC1`, the cytotoxicity call is “inactive”. The result for `C[C@H](CO)N1C[C@H](C)[C@@H](CN(C)C(=O)Nc2ccc(F)cc2)OCCCC[C@H](C)Oc2ccc(NC(=O)Nc3ccccc3)cc2C1=O` reads “inactive”. The same measure for `CSCc1nc(=O)cc(C(=O)O)[nH]1`: “inactive”. As for `C[C@@H]1CN([C@H](C)CO)C(=O)c2cc(NC(=O)Nc3ccc(C(F)(F)F)cc3)ccc2O[C@@H]1CN(C)S(=O)(=O)c1ccc(Cl)cc1`, the cytotoxicity call is “active”.

`Nc1ccccc1C(=O)N[C@H]1CCCCNC1=O`: the cytotoxicity call was “inactive”. The result for `COc1ccc(C#Cc2ccc([C@@H]3[C@H](CO)N4CCCCN(S(=O)(=O)c5cn(C)cn5)C[C@@H]34)cc2)cc1` reads “active”. The same measure for `C[C@H](CO)N1C[C@H](C)[C@H](CN(C)S(=O)(=O)c2ccc(F)cc2)Oc2ccc(NC(=O)c3ccncc3)cc2CC1=O`: “inactive”; for `COc1ccc(S(=O)(=O)Nc2ccc3c(c2)C(=O)N([C@H](C)CO)C[C@@H](C)[C@H](CN(C)Cc2ccc(-c4ccccc4)cc2)O3)cc1`: “inactive”. `C[C@H](CO)N1C[C@H](C)[C@H](CN(C)C(=O)Nc2ccc(C(F)(F)F)cc2)Oc2ccc(NC(=O)Cc3cn(C)c4ccccc34)cc2C1=O`: the cytotoxicity call is “inactive”. Turning to `C[C@@H]1CCCCO[C@@H](CN(C)S(=O)(=O)c2ccc(F)cc2)[C@@H](C)CN([C@@H](C)CO)C(=O)c2cc(NC(=O)c3ccccc3)ccc2O1`, the cytotoxicity call is “inactive”. The result for `C[C@@H]1CN([C@@H](C)CO)C(=O)c2cc(NC(=O)C3CCCCC3)ccc2O[C@@H](C)CCCCO[C@@H]1CN(C)Cc1ccc2c(c1)OCO2` reads “inactive”; that for `C[C@H](CO)N1C[C@H](C)[C@H](CN(C)S(C)(=O)=O)Oc2cc(C#Cc3ccc(F)cc3)ccc2S1(=O)=O`, “active”; that for `COc1ccccc1C#Cc1ccc2c(c1)O[C@H](CN(C)Cc1ccncc1)[C@@H](C)CN([C@@H](C)CO)S2(=O)=O`, “active”. The result for `Cc1noc(C)c1NC(=O)Nc1cccc2c1O[C@@H](CN(C)Cc1ccc(C(=O)Nc3ccccc3N)cc1)[C@H](C)CN([C@@H](C)CO)C2=O` reads “inactive”; that for `O=c1nc[nH]c2ccccc12`, “inactive”; that for `COc1ccc(S(=O)(=O)Nc2cccc3c2O[C@H](CN(C)Cc2ccc(-c4ccccc4)cc2)[C@H](C)CN([C@H](C)CO)C3=O)cc1`, “inactive”. With `C[C@H](CO)N1C[C@H](C)[C@H](CN(C)Cc2ccc(C(F)(F)F)cc2)Oc2ccc(NC(=O)Nc3cccc4ccccc34)cc2C1=O`, the cytotoxicity call is “active”.

Consider `C[C@@H]1CN([C@H](C)CO)C(=O)Cc2cc(NS(=O)(=O)c3ccc(Cl)cc3)ccc2O[C@@H]1CN(C)Cc1ccc(Oc2ccccc2)cc1`, for which the cytotoxicity call is “active”. The same measure for `C[C@@H]1CN([C@@H](C)CO)C(=O)Cc2cc(NS(=O)(=O)c3cccs3)ccc2O[C@H]1CN(C)Cc1ccc(Cl)c(Cl)c1`: “inactive”; for `C[C@H](CO)N1C[C@H](C)[C@H](CN(C)Cc2ccc(C(F)(F)F)cc2)Oc2c(NC(=O)NC3CCCCC3)cccc2C1=O`: “inactive”. The result for `CCCNC(=O)N1C[C@H](O)COC[C@@H]2O[C@@H](CC(=O)N3CCOCC3)CC[C@H]21` reads “inactive”; that for `C[C@@H]1CCCCO[C@@H](CN(C)S(=O)(=O)c2ccc(F)cc2)[C@H](C)CN([C@@H](C)CO)C(=O)c2cc(NS(=O)(=O)c3ccc(Cl)cc3)ccc2O1`, “inactive”. The same measure for `C[C@@H]1CCCCO[C@@H](CN(C)C(=O)Nc2cccc3ccccc23)[C@H](C)CN([C@@H](C)CO)C(=O)c2cc(NC(=O)C3CCCCC3)ccc2O1`: “inactive”; for `CCCCCCCCCCCCCCCCOc1nc2ccc(C)cc2c(=O)o1`: “inactive”; for `C[C@@H]1CCCCO[C@H](CN(C)CC2CCCCC2)[C@H](C)CN([C@H](C)CO)C(=O)c2cc(NC(=O)Nc3ccc(C(F)(F)F)cc3)ccc2O1`: “active”. For `C[C@@H]1CN([C@@H](C)CO)C(=O)c2cc(NC(=O)Nc3ccc(C(F)(F)F)cc3)ccc2O[C@@H]1CN(C)C(=O)Nc1ccccc1`, the cytotoxicity call is “inactive”. The result for `CN(C)CC(=O)N1CC2(C1)[C@H](c1ccccc1)[C@H](CO)N2S(C)(=O)=O` reads “inactive”; that for `Cc1ccc(C(C)C)c(O)c1`, “inactive”; that for `C[C@@H]1CN([C@H](C)CO)C(=O)c2cc(NC(=O)Nc3ccccc3)ccc2O[C@@H](C)CCCCO[C@H]1CN(C)C(=O)NC1CCCCC1`, “active”. The result for `C[C@@H]1CCCCO[C@@H](CN(C)Cc2ccc3c(c2)OCO3)[C@@H](C)CN([C@@H](C)CO)C(=O)c2cc(NS(=O)(=O)c3ccc(F)cc3)ccc2O1` reads “active”; that for `c1cnc2c(c1)OCCN2`, “inactive”.

Take `C[C@H](CO)N1C[C@H](C)[C@H](CN(C)C(=O)C2CCCCC2)OCCCC[C@H](C)Oc2ccc(NC(=O)Nc3ccc(C(F)(F)F)cc3)cc2C1=O`: the cytotoxicity call is “inactive”.

Take `COc1ccc(C#Cc2ccc3c(c2)[C@]2(C(=O)N3)[C@H](c3ccccc3OCCO)N3[C@H](c4ccccc4)[C@H](c4ccccc4)OC(=O)[C@H]3[C@@H]2C(=O)NC[C@H](O)c2ccccc2)cc1`: the cytotoxicity call is “active”.

As for `COc1ccc(S(=O)(=O)N(C)C[C@H]2OCCCC[C@H](C)Oc3ccc(NC(=O)Nc4ccc5c(c4)OCO5)cc3C(=O)N([C@H](C)CO)C[C@@H]2C)cc1`, the cytotoxicity call was “inactive”.

Turning to `O=C(C[C@H]1CC[C@@H]2[C@H](COC[C@H](O)CN2S(=O)(=O)c2cccc(F)c2)O1)NCc1ccncn1`, the cytotoxicity call is “inactive”. The same measure for `C[C@@H]1CN([C@@H](C)CO)C(=O)c2cccc(NC(=O)c3ccncc3)c2O[C@@H]1CN(C)S(=O)(=O)c1cn(C)cn1`: “inactive”.

`C[C@@H]1CCCCO[C@@H](CN(C)C(=O)Nc2ccc(C(F)(F)F)cc2)[C@H](C)CN([C@@H](C)CO)C(=O)c2cc(NC(=O)Cc3ccccc3)ccc2O1`: the cytotoxicity call is “inactive”.

For the molecule `C[C@@H]1CN([C@H](C)CO)C(=O)Cc2cc(NC(=O)Nc3ccc(C(F)(F)F)cc3)ccc2O[C@@H]1CN(C)Cc1ccc2c(c1)OCO2`, the cytotoxicity call was “active”.

Regarding `O=C(C[C@@H]1CC[C@@H](NS(=O)(=O)c2ccccc2)[C@@H](CO)O1)NCc1ccncn1`, the cytotoxicity call was “inactive”. The result for `CCS(=O)(=O)N1CC[C@]2(CC1)CN(Cc1ccc3c(c1)OCO3)[C@@H](CO)c1[nH]c3cc(ccc3c12)OC` reads “inactive”. The result for `Cc1ccc(S(=O)(=O)NCC[C@@H]2CC[C@@H](NS(=O)(=O)c3ccccc3Cl)[C@@H](CO)O2)cc1` reads “inactive”; that for `C[C@H]1CN([C@@H](C)CO)C(=O)c2cc(NC(=O)Nc3cccc4ccccc34)ccc2O[C@H]1CN(C)C(=O)Nc1cccc2ccccc12`, “inactive”; that for `CCCN(C)C[C@@H]1OCCCC[C@H](C)Oc2ccc(NC(=O)Nc3ccc(F)cc3)cc2C(=O)N([C@H](C)CO)C[C@@H]1C`, “inactive”.
